Hits are enriched below; roughly 21% of the tested compounds scored in any of these assays.
NS1 function inh: blocks influenza NS1 protein function | Potency, µM (highest dose often 46.1 µM) | AID 2326 | 0.4% of 270,000 active; further: actives are rising curves; nearly all actives have a fitted effect of over 50% in size
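Compounds were scored for reversing the slow growth caused by influenza A NS1 in S. cerevisiae, measured by optical density at 600 nm. Assay medium contained 2% galactose at pH 6.0; NS1-free yeast of the same strain were the positive control.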
Pf growth 96h: P. falciparum growth inhibition at 96 hours; P. falciparum luciferase reporter growth, 96 h; Potency, µM (doses to about 28.7 µM), usual class: inhibitors; 6.9% of 320,000 active; AID 504834; active means well fitted inhibition curve with a large enough effect; inconclusive means small, poorly fitted or top-dose-only effect, or another doubt; inactive means no such curve, though single readings can be large or run the other way
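Two-generation exposure (96 h) targets delayed-death phenotype. Reporter parasites carrying integrated firefly luciferase, in red cells at 2% hematocrit and 0.05% parasitemia final, kept at 37 C, 5% CO2; luminescence loss indicates inhibition.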
Shiga toxin inh: blocks Shiga toxin action in Vero cells; Vero cells, Shiga toxin protein synthesis inhibition reporter; inhibition, % at 38.7 µM; 9.2% of 290,000 active; in the data active means inhibition mostly above about 28%, no sharp cut-off; inactive means mostly below about 43%
SARS PLP yeast: SARS-CoV PLP inhibition in yeast; S. cerevisiae expressing SARS-CoV PLpro, growth rescue; 0.19% of 330,000 active; Potency, µM (series often up to 32.9 µM), most hits filed as activators; AID 485353; further: nearly all actives have a fitted effect of over 55% in size
Pf growth 48h: inhibits P. falciparum growth in the first generation, 48 h. 5.9% of 310,000 active. P. falciparum luciferase growth in erythrocytes, 48 h. Potency, µM (doses to about 28.7 µM), actives largely listed as inhibitors. AID 504832; active means well fitted inhibition curve with a large enough effect; inconclusive means small, poorly fitted or top-dose-only effect, or another doubt; inactive means no such curve, though single readings can be large or run the other way
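Luminescence readout; reporter = integrated firefly luciferase in P. falciparum. RBC culture at 2% hematocrit, 0.1% parasitemia final, 37 C/5% CO2; decreased signal taken as growth inhibition.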
Cycloheximide cs: counter-screen hit for Shiga toxin inhibitors, cycloheximide. cell reporter, cycloheximide protein synthesis inhibition counterscreen. max response, %. 12% of 300,000 active; in the data active means max response mostly above about 13%, no sharp cut-off; inactive means mostly below about 14%; further: read at 38.3 µM for the half of the compounds with a filed dose
Large screens that a line does not name were inactive. Unless noted, the call rests on the fitted dose curve.

Cn1cccc1/C=N/NC(=O)c1cccc(OC(F)(F)C(F)F)c1	Shiga toxin inh 63, Cycloheximide cs 30
O=C1ON=C(c2cccc([N+](=O)[O-])c2)/C1=C/c1ccc(O)cc1	none (no result: NS1 function inh)
COC(=O)C1=C(C)N(Cc2ccccc2)C(=NCc2cc(OC)c(OC)c(OC)c2)N[C@H]1c1cccc(F)c1	Pf growth 96h 10µM, Pf growth 48h 10µM
COc1ccc(CCNC(=O)C(=O)NCC2CCCN2S(=O)(=O)c2ccccc2)cc1 (stereo not drawn)	Pf growth 96h 12µM (no result: NS1 function inh, Shiga toxin inh, Cycloheximide cs)
O=C(COc1cccc2ccccc12)NNC(=O)c1cccs1	none
Cc1ccc(-c2nc3nc4ccccc4nc3n2Cc2ccco2)cc1	Shiga toxin inh 63, Cycloheximide cs 52
Cc1ccc2nc(NC(=O)C(NS(=O)(=O)c3cccc4nsnc34)C(C)C)sc2c1 (stereo not drawn)	none (no result: Pf growth 48h)
COc1cccc(CNC(=O)Nc2cccs2)c1	Pf growth 96h inconclusive, Shiga toxin inh 64, Cycloheximide cs 33
Cc1c(Nc2nc3ccccc3nc2NS(=O)(=O)c2ccccc2)c(=O)n(-c2ccccc2)n1C	none (no result: Pf growth 96h, Pf growth 48h)
Cn1c(=O)oc2cc(S(=O)(=O)Nc3ccc(F)cc3)ccc21	none
O=C(O)C[O][Sb][O]CC(=O)O	none (no result: Pf growth 96h, Shiga toxin inh, SARS PLP yeast, Pf growth 48h, Cycloheximide cs)
COc1ccc(C(=O)c2c(NC(C)=O)sc3c2CCN(C(=O)OC(C)(C)C)C3)cc1	Pf growth 96h 9.3µM, Pf growth 48h 8.3µM
Cc1ccsc1/C=N/NC(=O)Cn1cnc2ccccc21	Pf growth 96h inconclusive
Cc1c(Cl)cccc1-c1ccc(/C=N/n2cnnc2)o1	Pf growth 96h 8.3µM (no result: Pf growth 48h)
O=C(OCc1cc(=O)n2c(n1)sc1ccccc12)c1ccc(O)cc1O	none (no result: NS1 function inh)
O=C(Nc1ccccc1C(=O)O)c1cccc(NC(=O)c2ccc(Br)o2)c1	Pf growth 48h inconclusive (no result: Pf growth 96h)
CN(C(=O)c1nn(C)c2c1CSc1ccccc1-2)c1ccc(F)cc1	none
O=C(CN1CCC(n2nnc3cc(F)ccc32)CC1)Nc1ccccc1N1CCOCC1	Pf growth 48h 1.7µM
O=C(NCCC1=CCCCC1)c1ccc(F)c(S(=O)(=O)N2CCOCC2)c1	Pf growth 96h 9.3µM, Pf growth 48h inconclusive
CCOc1ccc(OCC)c(NC(=O)C2CCCN(C(=O)c3ccc(Cl)cc3)C2)c1 (stereo not drawn)	Pf growth 96h 9.3µM, Pf growth 48h inconclusive (no result: NS1 function inh, Shiga toxin inh, Cycloheximide cs)
O=C(c1ccc(COc2ccc(Cl)cc2)cc1)N1CCCCC1	Pf growth 96h inconclusive, Shiga toxin inh 91, Cycloheximide cs 24
COc1ccc(CNC(=O)C(OC(=O)c2ccco2)c2ccc(F)cc2)cc1 (stereo not drawn)	none
COc1ccccc1N(C)S(=O)(=O)c1ccc(Cl)c(C(=O)NCC2(N(C)C)CCCCC2)c1	Pf growth 96h 9.3µM, Pf growth 48h inconclusive (no result: NS1 function inh, Shiga toxin inh, Cycloheximide cs)
CN(CC(=O)O/N=C(\N)c1ccccn1)S(=O)(=O)c1ccc(Br)cc1	none
CCOc1ccc(NC(=O)c2ccc(NC(=S)NC3CC3)cc2)cc1	Shiga toxin inh 50.6, Pf growth 48h inconclusive (no result: NS1 function inh)
COc1cnc(-c2ccccn2)nc1Oc1ccc(Cl)c2ccccc12	Pf growth 96h 6.6µM, Pf growth 48h 2.1µM
COc1cc2cc(CCOC(=O)c3ccco3)oc(=O)c2cc1OC	Pf growth 96h inconclusive (no result: NS1 function inh, Shiga toxin inh, Cycloheximide cs)
C=C(C)Cn1c(-c2ccncc2)n[nH]c1=S	none (no result: NS1 function inh)
O=S(=O)(c1cccc(COc2c(Cl)cccc2Cl)c1)N1CCOCC1	Pf growth 96h inconclusive (no result: NS1 function inh, Shiga toxin inh, Cycloheximide cs)
NC(=O)c1ccccc1N/C=C/C(=O)c1ccc(Cl)cc1Cl	Shiga toxin inh 71.9, Cycloheximide cs 32.8
Cc1ccc(-c2cc3ncc(C#N)c(N)n3n2)cc1	Shiga toxin inh 69.4, Cycloheximide cs 24.1 (no result: NS1 function inh)
NCCO/C=C/[C@H](N)C(=O)O	none (no result: NS1 function inh, Shiga toxin inh, SARS PLP yeast, Cycloheximide cs)
COc1ccc(C)cc1NC(=O)C(=O)N1CCCC1	Pf growth 96h inconclusive
CCCN(CCC)C(=O)c1oc2ccccc2c1NC(=O)Cc1cccc(OC)c1	Pf growth 48h inconclusive
c1ccc(-n2ncc3c(N4CCCCC4)ncnc32)cc1	none (no result: Pf growth 48h)
CCOc1ccc(N=C/C=C/c2ccccc2)c(O)c1	Shiga toxin inh 64, Cycloheximide cs 22
O=C(O)c1sccc1S(=O)(=O)N1CCOCC1	none (no result: NS1 function inh, Shiga toxin inh, Cycloheximide cs)
COc1ccc(/C=C/c2nc(-c3ccccc3O)n[nH]2)cc1	Shiga toxin inh 74, Cycloheximide cs 70
O=C(Nc1ccc2c(c1)OCO2)C1COc2ccccc2O1 (stereo not drawn)	Shiga toxin inh 107, Cycloheximide cs 36
C/C(CC(=O)Nc1ccc(Cl)cc1Cl)=N\NC(=O)c1ccco1	Shiga toxin inh 116, Cycloheximide cs 37
CCCOc1ccc(C(=O)N2CCN(c3ccc(NC(=O)CC)cc3Cl)CC2)cc1	Pf growth 48h 6.6µM
Cc1cnc(C(=O)Oc2c(C)ccc(C)c2C)cn1	none (no result: NS1 function inh)
O=C(Cn1nnc(-c2ccc(Cl)cc2)n1)NCC1CCCCC1	none
Fc1ccccc1Cn1c2[n+](c3ccc(C(F)(F)F)cc31)CCCCC2	Pf growth 96h 2.3µM, Pf growth 48h inconclusive (no result: NS1 function inh)
COC(=O)CN(c1cccc(C)c1)S(=O)(=O)c1ccccc1	Pf growth 96h inconclusive
CCN(CC)S(=O)(=O)c1cccc(C(=O)NNC(=O)c2ccc3[nH]c(=O)c(=O)[nH]c3c2)c1	none
CN(Cc1nc(C(c2ccccc2)c2ccccc2)no1)CC1COCCO1 (stereo not drawn)	Pf growth 96h inconclusive, Cycloheximide cs 15
Brc1ccc2ncnc(NCc3ccccc3)c2c1	Pf growth 48h inconclusive
O=C(CN1CCOCC1)Nc1nc2cc([N+](=O)[O-])ccc2s1	none
CCOCCCNC1=C(Cl)C(=O)c2ccccc2C1=O	Pf growth 96h inconclusive, Shiga toxin inh 72.0, Pf growth 48h 3.7µM, Cycloheximide cs 36.0
COc1ccc(NC(=O)C/C(C)=N/NC(=O)c2ccco2)c([N+](=O)[O-])c1	Pf growth 96h inconclusive, Shiga toxin inh 93, Cycloheximide cs 19
Cc1ccc(C)c(OCc2cc(C(=O)N3CCC(N4CCCC(O)C4)CC3)no2)c1 (stereo not drawn)	none
CC(=O)Nc1ccc2nc(-c3ccncc3)[nH]c2c1	none (no result: Pf growth 48h)
Nc1nnc(CC(=O)N/N=C/c2ccccc2OCc2ccccc2F)s1	none
CCCn1c(N)c(C(=O)CSc2nnc(Cc3cccs3)n2C2CC2)c(=O)n(C)c1=O	Pf growth 96h 4.1µM, Pf growth 48h 4.7µM (no result: NS1 function inh, Shiga toxin inh, Cycloheximide cs)
Cc1ccc(C(=O)NCCc2ccc(S(=O)(=O)N3CCCC3)cc2)cc1	none

Screening results as filed in PubChem BioAssay.
